# Smad3 inh: Smad3 (human) transcription factor binding inhibition; TR-FRET Smad3/Dy647-FoxH1 peptide binding, europium anti-His; P84022; inhibition, % at 25 µM; 88,000 compounds, 0.29% hits; AID 630;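 active means compounds that reduce the energy-transfer binding signal between the protein and its labelled peptide by more than half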
# Target sequence (P84022 whole entry, looked up): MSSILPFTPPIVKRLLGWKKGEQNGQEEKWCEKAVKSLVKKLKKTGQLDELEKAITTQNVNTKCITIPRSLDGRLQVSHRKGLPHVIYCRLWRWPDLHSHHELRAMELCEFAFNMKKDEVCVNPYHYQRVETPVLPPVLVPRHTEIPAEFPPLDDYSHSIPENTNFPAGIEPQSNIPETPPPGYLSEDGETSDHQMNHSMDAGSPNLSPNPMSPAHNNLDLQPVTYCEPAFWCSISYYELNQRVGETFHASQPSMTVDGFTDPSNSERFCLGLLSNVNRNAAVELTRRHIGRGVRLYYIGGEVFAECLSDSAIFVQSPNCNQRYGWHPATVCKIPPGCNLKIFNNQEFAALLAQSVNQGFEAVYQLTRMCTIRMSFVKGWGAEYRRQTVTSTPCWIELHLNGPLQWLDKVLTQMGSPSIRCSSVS
# Measles CPE: protection of cells from measles virus; Measles virus-infected cells, CPE protection, absorbance; protection (pct of control), % at 4 µM; 140,000 compounds, 1.5% hits; AID 841; in the data active means protection mostly above about 24%, no sharp cut-off; inactive means mostly below about 26%
# MT1-MMP txn act: activates MT1-MMP transcription | HT1080 MT1-MMP promoter luciferase reporter, luminescence, overnight; active compounds read high | activation factor at 10 µM | 86,000 compounds, 0.16% hits | AID 750;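 active means activation factor of at least 2 for MT1-MMP transcription at 10 µM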
# A number is an active result; - = inactive; . = no result given. In the library only some 1.7% were active in any assay of this set; here they are far more common.
SMILES,Smad3 inh,Measles CPE,MT1-MMP txn act
Cc1nc[nH]c(=O)c1Br,.,-,.
CCN(Cc1ccccc1)S(=O)(=O)c1cc(C(=O)NC2CCCCCC2)ccc1OC,.,-,.
O=S1(=O)[C@H]([C@H]2CC3c4ccccc4C2c2ccccc23)[C@@H](N2CCCCC2)[C@@H]1c1ccccc1,-,.,.
CCOC(=O)N/N=C(/C)c1ccc([N+](=O)[O-])o1,-,83,-
COc1ccc(CCNC(=O)c2cc(CC(C)C)on2)cc1OC,-,40,.
Cc1ccccc1N=C1NC(=O)CC(c2ccccc2)S1 (stereo not given),.,-,.
O=C(NCc1ccco1)C(=O)NCC1OCCN1S(=O)(=O)c1ccc(Cl)cc1 (stereo not given),.,-,.
Cn1c(=O)c2c(ncn2CCCNC2=CC(C)(C)CC(=O)C2)n(C)c1=O,-,17,-
CCNc1nc(NCC)n2c(SC(C(=O)Nc3cc(C)ccc3C)c3ccccc3)nnc2n1 (stereo not given),.,80,.
CCCN1CNC(=S)N(c2cc(C)ccc2C)C1,-,34,-
CCCCn1c(SCC(=O)Nc2cc(C)on2)nnc1-c1ccco1,-,-,-
OCCNc1nc2ccccc2n1CCN1CCCCC1,-,47,-
COc1ccc(C(=O)C(CN2CCOCC2)c2ccccc2)cc1 (stereo not given),-,-,-
O=C(O)c1ccc(CNCc2ccccc2)cc1,-,.,.
CS/C(=N\S(=O)(=O)c1ccc(Cl)cc1)c1ccccc1,.,-,.
Cc1cc(O)c(C(C)C)cc1CN1CCCCC1,-,.,.
Cn1c(CNc2nc3ccccc3n2CCN2CCCCC2)nc2ccccc21,-,-,-
CC(=O)SCCC(=O)N1C(C)CCCC1C(=O)O (stereo not given),-,-,-
C[N+](C)(N)Cc1csc(-c2ccc(Cl)cc2)n1,-,.,.
O=Cc1cc([N+](=O)[O-])ccc1N1CCOCC1,.,33,.
COc1ccc(/C=C2/N=C(SC3CCOC3=O)N(c3cccc(OC)c3)C2=O)cc1 (stereo not given),.,-,.
N=c1ccn2c(n1)O[C@H]1[C@@H](OP(=O)(O)O)[C@H](CO)O[C@H]12,-,.,.
COC(=O)[C@@H]1C[C@@]2(O)[C@@H](O)[C@@H](O)[C@@H](O)C[C@H]2N1CC1CC1,.,.,-
CCCC1c2c(ccc3ccccc23)Oc2ccc3ccccc3c21,-,.,.
CNC(=O)c1cc(C)c(-c2ccccc2)s1,-,49,-
Cc1cc(C)c(NS(=O)(=O)c2ccc3c(c2)NC(=O)CC(=O)N3)c(C)c1,.,-,.
Cc1cccc(NS(=O)(=O)c2cc(C(=O)OC(C)C(=O)NCc3ccc4c(c3)OCO4)ccc2C)c1 (stereo not given),.,-,.
CN(C)CCCc1c2ccccc2nc2ccc(Cl)cc12,-,.,.
